In PubChem BioAssay (Tox21):
Results filed as inconclusive are left out. Activity calls are given as the source filed them. Unless noted, the call rests on the fitted dose curve; in most records, active means well fitted curve in the direction sought with a large enough effect in the repeat runs; inconclusive means weak or mixed curves; inactive means no such curve, though single readings can be large; an effect the other way counts as inactive or inconclusive.

Tests used:
[1] = qHTS assay to identify small molecule antagonists of the estrogen receptor alpha (ER-alpha) signaling pathway using the BG1 cell line in the presence of 0.1 nM 17-beta-estradiol - cell viability counter screen (AID 1259241); further: nearly all actives have a fitted effect of over 40% in size; further: potency means the concentration at half of the fitted maximal effect
In short: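 VM7Luc4E2 cells (endogenous full-length ER-alpha, 4xERE-luciferase), cultured 5 days in charcoal-stripped serum, exposed to compounds with 0.1 nM 17beta-estradiol (final) for 22 hr at 37C. Viability read in same wells as live-cell protease fluorescence after 30 min.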

[2] = qHTS assay to identify small molecule antagonists of the androgen receptor (AR) signaling pathway using the MDA cell line in the presence of 0.5 nM R1881 - cell viability counter screen (AID 1259242); further: nearly all actives have a fitted effect of over 45% in size; further: potency means the concentration at half of the fitted maximal effect
In short: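 Steps: plate MDA-kb2 cells, rest 5 hr at 37C without CO2; pin in compounds in DMSO; add R1881 to 0.5 nM final; incubate 16 hr; add CellTiter-Fluor, 30 min; read fluorescence.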

[3] = target: Estrogen receptor (Homo sapiens) (UniProt P03372); assay: qHTS assay to identify small molecule antagonists of the estrogen receptor alpha (ER-alpha) signaling pathway using the BG1 cell line in the presence of 0.1 nM 17-beta-estradiol (AID 1259244); further: nearly all actives have a fitted effect of over 50% in size; further: potency means the concentration at half of the fitted maximal effect
In short: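 Antagonist mode: compounds in DMSO are pinned onto VM7Luc4E2 reporter cells, 0.1 nM final 17beta-estradiol is added, and after 22 h at 37C luciferase luminescence is measured with ONE-Glo.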

[4] = qHTS assay to identify small molecule phospholipidosis (PLD) inducers (AID 1259344; active means well fitted curve in the direction sought with a large enough effect; an effect the other way counts as inactive or inconclusive)
In short: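 Cells (HepG2, 900 per well) attach for 4 h, receive LipidTOX Red and compound together, incubate 24 h at 37 C, are fixed 30 min with paraformaldehyde/Hoechst, then imaged at one site per well.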

[5] = qHTS assay to identify small molecule HDAC inhibitors (AID 1259364); further: potency means the concentration at half of the fitted maximal effect;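 further: wild-type HCT-116 cells with endogenous class I/II HDAC activity; nearly all actives have a fitted effect of over 45% in size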
In short: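 Cells (HCT-116, wild type) are seeded at 1,500 per well, incubated overnight, treated with compound in DMSO for 2 hr, then developed with HDAC-Glo I/II reagent for 30 min at room temperature.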

[6] = qHTS assay to identify small molecule HDAC inhibitors - cell viability counter screen (AID 1259365); further: nearly all actives have a fitted effect of over 50% in size; further: potency means the concentration at half of the fitted maximal effect
In short: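 Wild-type HCT-116 cells, 1,500/well, cultured overnight, then compound-treated 2 h at 37 C. Viability measured as ATP luminescence with CellTiter-Glo after 30 min at room temperature.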

[7] = qHTS assay to identify small molecule agonists of the sonic hedgehog signaling (Shh) pathway - cell viability counter screen (AID 1259366); further: nearly all actives have a fitted effect of over 50% in size; further: potency means the concentration at half of the fitted maximal effect
In short: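 NIH/3T3-derived Gli1-Luc reporter cells, 2,000 per well, received compound after 4 h and were treated about 23 h at 37C. Viability measured in the same wells by CellTiter-Fluor fluorescence after 1 h.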

[8] = qHTS assay to identify small molecule antagonists of the sonic hedgehog signaling (Shh) pathway - cell viability counter screen (AID 1259367); further: nearly all actives have a fitted effect of over 55% in size
In short: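 Cytotoxicity was assessed in parallel with Shh reporter activity by measuring live-cell protease fluorescence (CellTiter-Fluor) in NIH/3T3 cells stably carrying Gli1-Luc, treated with compound under conditioned medium stimulation for 23 hr plus 1 hr reagent incubation.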

[9] = qHTS assay to identify small molecule agonists of the sonic hedgehog signaling (Shh) pathway (AID 1259368; calls by dose curve;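 further: NIH/3T3-derived 3T3Gli1-Luc cells carrying a stable Gli1-driven firefly luciferase reporter; series mostly up to about 92 µM; nearly all actives have a fitted effect of over 15% in size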)
In short: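 Cells of a mouse NIH/3T3 clone stably expressing luciferase under the Gli1 transcriptional response element are exposed to test chemicals for 24 hr at 37 C. Pathway activation is detected as a rise in luminescence.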

[10] = qHTS assay to identify small molecule antagonists of the sonic hedgehog signaling (Shh) pathway (AID 1259369; calls by dose curve; further: nearly all actives have a fitted effect of over 45% in size; further: potency means the concentration at half of the fitted maximal effect)
In short: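 Cells are plated and held 4hr at 37 C, compounds (DMSO) are pinned in, conditioned medium is added to stimulate the pathway, and after 24hr luciferase reagent is added for 30min before luminescence is read.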

[11] = target: Estrogen receptor beta (Homo sapiens) (UniProt Q92731); assay: qHTS assay to identify small molecule agonists of the estrogen receptor beta (ER-beta) signaling pathway (AID 1259377; active means well fitted activation curve with a large enough effect in the signal ratio in the repeat runs, not every such curve was filed as active; the % refers to the signal ratio)
In short: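 ER-beta-UAS-bla HEK293T cells in medium with 2% charcoal-stripped FBS were exposed to compounds for 16 h at 37C. Beta-lactamase reporter activity was read as fluorescence after 2 h with LiveBLAzer B/G FRET substrate at room temperature.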

[12] = qHTS assay to identify small molecule agonists of the androgen receptor (AR) signaling pathway in the presence of an antagonist - cell viability counter screen (AID 1259379); further: nearly all actives have a fitted effect of over 25% in size; further: potency means the concentration at half of the fitted maximal effect
In short: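 Cytotoxicity is assessed by CellTiter-Fluor in MDA-kb2 cells carrying an MMTV-driven luciferase reporter. Cells receive 3.0uM nilutamide plus compounds at 15 concentrations and incubate 16 hr at 37C without CO2 before fluorescence reading.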

[13] = qHTS assay to identify small molecule agonists of the estrogen receptor beta (ER-beta) signaling pathway - cell viability counter screen (AID 1259380); further: nearly all actives have a fitted effect of over 30% in size; further: potency means the concentration at half of the fitted maximal effect
In short: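 Cytotoxicity is measured in parallel with the reporter screen: after 16 hr compound exposure at 37C and a 2 hr LiveBLAzer step, CellTiter-Glo is added to the same ER-beta-UAS-bla HEK293T wells and luminescence read after 30 min.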

[14] = qHTS assay to identify small molecule antagonists of the estrogen receptor beta (ER-beta) signaling pathway - cell viability counter screen (AID 1259382); further: nearly all actives have a fitted effect of over 55% in size; further: potency means the concentration at half of the fitted maximal effect
In short: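 Cytotoxicity counter screen multiplexed with the beta-lactamase antagonist assay: GripTite HEK293T ER-beta-bla cells were treated 16 hr with test chemicals in the presence of 1nM 17-beta-estradiol, and viability was measured by CellTiter-Glo.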

[15] = target: Estrogen receptor (Homo sapiens) (UniProt P03372); assay: qHTS assay to identify small molecule agonists of the estrogen receptor alpha (ER-alpha) signaling pathway in the presence of an antagonist (AID 1259383; calls by dose curve; further: top concentration of the series differs between compounds; nearly all actives have a fitted effect of over 15% in size)
In short: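 Agonist-mode confirmation in the presence of the ER antagonist ICI-182,780 at 10.0nM final. Breast-derived VM7Luc4E2 reporter cells were exposed to compounds for 22hr, and ERE-driven luciferase was quantified by luminescence.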

[16] = qHTS assay to identify small molecule agonists or antagonists of the thyroid stimulating hormone receptor (TSHR) signaling pathway - wild type cell line counter screen (AID 1259384; calls by dose curve)
In short: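 Wild-type HEK293 cells were plated 18 h at 37 C/5% CO2, pin-dosed with compound plus Ro20-1724 medium, held 30 min at room temperature, then given cAMP-d2 and anti-cAMP-cryptate; fluorescence was read after 1 h. Fifteen concentrations, triplicate.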

[17] = target: Estrogen receptor beta (Homo sapiens) (UniProt Q92731); assay: qHTS assay to identify small molecule antagonists of the estrogen receptor beta (ER-beta) signaling pathway (AID 1259378; active means well fitted inhibition curve with a large enough effect in the signal ratio in the repeat runs, not every such curve was filed as active; the % refers to the signal ratio)
In short: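 ER-beta-UAS-bla HEK293T (GripTite) cells in 2% charcoal-stripped FBS medium were preincubated 6 hr at 37C, dosed with compound, then stimulated with 1 nM E2 (final) for 16 hr; beta-lactamase reporter read by B/G FRET fluorescence after 2 hr substrate loading.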

Measured: Potency

Sequence of Estrogen receptor beta (Homo sapiens) (Q92731 whole entry, looked up): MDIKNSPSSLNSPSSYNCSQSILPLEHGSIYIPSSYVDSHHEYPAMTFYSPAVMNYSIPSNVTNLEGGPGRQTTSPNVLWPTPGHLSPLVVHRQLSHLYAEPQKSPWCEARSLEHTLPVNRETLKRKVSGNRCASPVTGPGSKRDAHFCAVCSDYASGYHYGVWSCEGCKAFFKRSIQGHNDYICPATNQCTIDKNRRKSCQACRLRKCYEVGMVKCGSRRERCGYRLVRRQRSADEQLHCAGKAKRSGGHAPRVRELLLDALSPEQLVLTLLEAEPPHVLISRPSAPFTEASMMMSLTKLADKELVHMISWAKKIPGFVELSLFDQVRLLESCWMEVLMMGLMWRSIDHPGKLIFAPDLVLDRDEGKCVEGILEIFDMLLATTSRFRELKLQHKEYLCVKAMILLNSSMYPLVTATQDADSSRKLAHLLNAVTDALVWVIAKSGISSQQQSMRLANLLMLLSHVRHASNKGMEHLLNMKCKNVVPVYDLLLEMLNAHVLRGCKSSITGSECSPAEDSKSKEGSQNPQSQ
Sequence of Estrogen receptor (Homo sapiens) (P03372 whole entry, looked up): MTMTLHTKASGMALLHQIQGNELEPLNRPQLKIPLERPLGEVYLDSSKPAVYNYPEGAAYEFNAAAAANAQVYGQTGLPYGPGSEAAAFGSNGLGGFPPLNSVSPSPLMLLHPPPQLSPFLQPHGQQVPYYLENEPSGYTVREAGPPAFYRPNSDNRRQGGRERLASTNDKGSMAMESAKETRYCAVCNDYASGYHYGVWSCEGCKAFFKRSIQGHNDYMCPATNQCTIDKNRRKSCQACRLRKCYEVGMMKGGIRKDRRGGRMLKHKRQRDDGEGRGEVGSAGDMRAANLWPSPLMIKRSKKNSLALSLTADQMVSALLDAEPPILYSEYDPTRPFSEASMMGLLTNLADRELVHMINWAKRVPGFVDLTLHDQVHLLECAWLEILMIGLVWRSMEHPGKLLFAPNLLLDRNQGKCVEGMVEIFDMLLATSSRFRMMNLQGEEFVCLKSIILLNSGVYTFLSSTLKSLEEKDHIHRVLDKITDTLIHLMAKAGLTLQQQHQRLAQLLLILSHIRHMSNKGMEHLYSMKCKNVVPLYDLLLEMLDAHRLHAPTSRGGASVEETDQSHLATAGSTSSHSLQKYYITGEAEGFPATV

Cc1ccc(S(=O)(=O)NC(=O)NC2CCCCC2)cc1
not listed: [17]
inactive: all other assays above

O=c1[nH][nH]c(=O)c2cc([N+](=O)[O-])ccc12
not listed: [2] | [4] | [7] | [17]
inactive: all other assays above

CCN(Cc1cccc(S(=O)(=O)O)c1)c1ccc(C(=C2C=CC(=[N+](CC)Cc3cccc(S(=O)(=O)O)c3)C=C2)c2ccccc2S(=O)(=O)[O-])cc1
active: [1] 19.4 µM | [3] 12.2 µM | [5] 6.14 µM | [6] 12.2 µM | [7] 27.4 µM | [10] 3.08 µM | [12] 17.3 µM
inactive: [9] | [17] | [15]

c1ccc(CCCc2ccncc2)cc1
active: [5] 27.3 µM
not listed: [4] | [14] | [17]
inactive: all other assays above

CO[C@@H]1[C@@H](OC)[C@H](C)[C@@](O)(CC(=O)O)O[C@H]1[C@H](C)[C@H]1O[C@@]2(CC[C@@](C)([C@H]3CC[C@@](C)([C@@H]4O[C@@H]([C@H]5O[C@](C)(O)[C@H](C)C[C@@H]5C)C[C@@H]4OC4C[C@H](OC)[C@@H](OC)[C@H](C)O4)O3)O2)C[C@H](O)[C@H]1C (stereo partly drawn)
inactive: [4] | [6] | [9] | [11] | [15] | [16]
active: [1] 3.35 µM | [2] 1.68 µM | [3] 11.9 µM | [10] 0.211 µM | [12] 1.68 µM | [13] 1.88 µM | [14] 2.66 µM

O=C(CCS)OCC(COC(=O)CCS)(COC(=O)CCS)COC(=O)CCS
not listed: [4] | [8] | [12] | [13] | [17]
inactive: all other assays above

CCC(=O)OCc1ccc(OC)cc1
not listed: [3] | [4] | [10] | [15]
inactive: all other assays above

Nc1ccc(N=Nc2ccc(N)cc2)cc1
inactive: [2] | [3] | [6] | [9] | [15] | [16]
active: [5] 12.2 µM | [12] 27.3 µM

CCCCOC(=O)CCCCC(=O)OCCCC
not listed: [3] | [4] | [11] | [15]
inactive: all other assays above

C1CCCCC1
not listed: [3] | [4] | [8] | [11] | [15]
inactive: all other assays above

CC(C)(C)C1(CCc2ccc(Cl)cc2)CO1 (stereo not drawn)
not listed: [4] | [11] | [17]
inactive: all other assays above
